Source: PubChem BioAssay (NCATS)
Where “and” joins values, the source holds several entries; their conditions need not be identical. Identical values can stand only once. Results filed as inconclusive are left out. Calls of active or inactive are those of the source. Calls follow the shape of the dose curve; as a rule, active = well fitted curve in the direction sought with a large enough effect; inconclusive = small, poorly fitted or top-dose-only effect, or another doubt; inactive = no such curve, though single readings can be large; an effect the other way counts as inactive or inconclusive.

Tests used:
[1] = Quantitative High-Throughput drug screen in 47 multiple myeloma cell lines against the NCATS MIPE library collection: FR4_PLB cell viability assay (AID 1918924; also: nearly all actives have a fitted effect of over 35% in size; also: potency is read from the fitted curve at half-maximal effect)
In short: (§1)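 Luminescent ATP measurement with CellTiter-Glo gives viability, scaled between DMSO-only wells (100%) and media-only wells (0%). Cells, 500 per well, faced library compounds for 48 hours at 37C.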

[2] = Quantitative High-Throughput drug screen in 47 multiple myeloma cell lines against the NCATS MIPE library collection: AMO1_DSMZ cell viability assay (AID 1918927; also: nearly all actives have a fitted effect of over 30% in size; also: potency is read from the fitted curve at half-maximal effect)
In short: (§2)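 Steps: seed 500 cells per well; pin-transfer MIPE 4.0 library; incubate 48 h at 37C, 5% CO2, humidified; add CellTiter-Glo, 5 min room temperature; read luminescence.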

[3] = Quantitative High-Throughput drug screen in 47 multiple myeloma cell lines against the NCATS MIPE library collection: ARD_JJKsccE7 cell viability assay (AID 1918929; also: potency is read from the fitted curve at half-maximal effect)
In short: as §2

[4] = Quantitative High-Throughput drug screen in 47 multiple myeloma cell lines against the NCATS MIPE library collection: Karpas620_DSMZ cell viability assay (AID 1918959); also: nearly all actives have a fitted effect of over 30% in size; also: potency is read from the fitted curve at half-maximal effect
In short: as §1

[5] = Quantitative High-Throughput drug screen in 47 multiple myeloma cell lines against the NCATS MIPE library collection: KMM1_JCRB cell viability assay (AID 1918960); also: nearly all actives have a fitted effect of over 30% in size; also: potency is read from the fitted curve at half-maximal effect
In short: (§3)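 Luminescence from CellTiter-Glo, taken after 5 min at room temperature, reports cellular ATP as viability. Cells (500 per well) had been treated 48 h at 37 °C with MIPE 4.0 compounds, scaled between DMSO and medium-only controls.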

[6] = Quantitative High-Throughput drug screen in 47 multiple myeloma cell lines against the NCATS MIPE library collection: JIM3_ECACC cell viability assay (AID 1918963; also: nearly all actives have a fitted effect of over 35% in size; also: potency is read from the fitted curve at half-maximal effect)
In short: as §1

[7] = Quantitative High-Throughput drug screen in 47 multiple myeloma cell lines against the NCATS MIPE library collection: JIM1_ECACC cell viability assay (AID 1918964; also: potency is read from the fitted curve at half-maximal effect)
In short: as §2

[8] = Quantitative High-Throughput drug screen in 47 multiple myeloma cell lines against the NCATS MIPE library collection: INA6_PLB cell viability assay (AID 1918965; also: nearly all actives have a fitted effect of over 55% in size; also: potency is read from the fitted curve at half-maximal effect)
In short: as §2

[9] = Quantitative High-Throughput drug screen in 47 multiple myeloma cell lines against the NCATS MIPE library collection: H1112_PLB cell viability assay (AID 1918967; also: nearly all actives have a fitted effect of over 30% in size; also: potency is read from the fitted curve at half-maximal effect)
In short: as §2

[10] = Quantitative High-Throughput drug screen in 47 multiple myeloma cell lines against the NCATS MIPE library collection: Karpas25_ECACC cell viability assay (AID 1918968; also: nearly all actives have a fitted effect of over 35% in size; also: potency is read from the fitted curve at half-maximal effect)
In short: as §2

[11] = Quantitative High-Throughput drug screen in 47 multiple myeloma cell lines against the NCATS MIPE library collection: KMS27_JCRB cell viability assay (AID 1918970); also: nearly all actives have a fitted effect of over 30% in size; also: potency is read from the fitted curve at half-maximal effect
In short: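 Myeloma cells (500 per well) were exposed to MIPE 4.0 compounds for 48 h at 37 °C, 5% CO2; viability was read as ATP luminescence with CellTiter-Glo, normalized to DMSO-only (100%) and media-only (0%) wells.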

[12] = Quantitative High-Throughput drug screen in 47 multiple myeloma cell lines against the NCATS MIPE library collection: ARP1_JJKsccF8 cell viability assay (AID 1918928; also: nearly all actives have a fitted effect of over 40% in size)
In short: as §3

[13] = Quantitative High-Throughput drug screen in 47 multiple myeloma cell lines against the NCATS MIPE library collection: KHM11_PLB cell viability assay (AID 1918962); also: nearly all actives have a fitted effect of over 35% in size; also: potency is read from the fitted curve at half-maximal effect
In short: as §1

[14] = Quantitative High-Throughput drug screen in 47 multiple myeloma cell lines against the NCATS MIPE library collection: KMS12BM_JCRB cell viability assay (AID 1918971); also: nearly all actives have a fitted effect of over 35% in size; also: potency is read from the fitted curve at half-maximal effect
In short: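 Myeloma cell lines, 500 cells per well, exposed to MIPE 4.0 library compounds for 48 h at 37C, 5% CO2. Viability from ATP by CellTiter-Glo luminescence; normalised to DMSO (100%) and media-only (0%) wells.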

[15] = Quantitative High-Throughput drug screen in 47 multiple myeloma cell lines against the NCATS MIPE library collection: EJM_DSMZ cell viability assay (AID 1918926; also: nearly all actives have a fitted effect of over 30% in size; also: potency is read from the fitted curve at half-maximal effect)
In short: as §2

[16] = Quantitative High-Throughput drug screen in 47 multiple myeloma cell lines against the NCATS MIPE library collection: JJN3_DSMZ cell viability assay (AID 1918966; also: potency is read from the fitted curve at half-maximal effect; nearly all actives have a fitted effect of over 50% in size)
In short: as §2

[17] = Quantitative High-Throughput drug screen in 47 multiple myeloma cell lines against the NCATS MIPE library collection: Delta47_JCRB cell viability assay (AID 1918925; also: nearly all actives have a fitted effect of over 45% in size; also: potency is read from the fitted curve at half-maximal effect)
In short: as §2

[18] = Quantitative High-Throughput drug screen in 47 multiple myeloma cell lines against the NCATS MIPE library collection: Karpas417_ECACC cell viability assay (AID 1918961); details: Karpas417 myeloma viability, CellTiter-Glo ATP luminescence, 48 h; viability (% of DMSO): at 45.8 µM (top of the series) unless noted; also: potency is read from the fitted curve at half-maximal effect
In short: as §2

Measured: Potency

N=c1nc(N2CCCCC2)cc(N)n1O
active: [8] 23.5 µM | [10] 26.4 µM
inactive: [1] | [2] | [3] | [4] | [5] | [6] | [7] | [9] | [11]

O=C(O)[C@@H](c1ccc(OCc2ccc3ccccc3n2)cc1)C1CCCC1
inactive: [1] | [2] | [12] | [3] | [4] | [5] | [13] | [6] | [8] | [9] | [10] | [11] | [14]

CC(C)(C)OC(=O)CN(Cc1ccc(Cl)cc1)Cc1ccc([N+](=O)[O-])s1
inactive: [1] | [15] | [3] | [4] | [5] | [13] | [11]
active: [6] 16.6 µM | [16] 10.5 µM

COc1ccc(-c2ccc3c(N4CCOC[C@H]4C)nc(N4CCOC[C@H]4C)nc3n2)cc1CO
active: [1] 0.0235 µM | [8] 0.0372 µM | [16] 0.0132 µM | [10] 0.0166 µM | [14] 0.0118 µM

NC[C@H](O)c1ccc(O)c(O)c1
active: [16] 4.18 µM | [14] 20.9 µM
inactive: [17] | [15] | [2] | [12] | [3] | [4] | [5] | [13] | [6] | [7] | [9] | [11]

CN[C@@H](C)C(=O)N[C@H]1CCCC[C@H]2CC[C@@H](C(=O)N[C@@H](c3ccccc3)c3cn(CCCCc4ccc(CCCCn5cc([C@@H](NC(=O)[C@@H]6CC[C@@H]7CCCC[C@H](NC(=O)[C@H](C)NC)C(=O)N76)c6ccccc6)nn5)cc4)nn3)N2C1=O
inactive: [14]
active: [17] 3.72 µM | [4] 14.8 µM | [13] 5.26 µM | [8] 8.33 µM | [11] 18.7 µM

Cc1ccc(NC(=O)c2cccc(C(C)(C)C#N)c2)cc1Nc1ccc2ncn(C)c(=O)c2c1
active: [2] 5.9 µM | [3] 0.332 µM | [4] 1.18 µM | [5] 2.35 µM | [18] 0.187 µM | [13] 0.166 µM | [6] 11.8 µM | [8] 14.8 µM | [16] 18.7 µM | [10] 13.2 µM | [11] 1.05 µM | [14] 20.9 µM

O=NN(CCCl)C(=O)NCCCl
active: [16] 0.148 µM
inactive: [17] | [2] | [4] | [5] | [13] | [6] | [7] | [8] | [9] | [10] | [11]

Cc1ccc(-n2nc(C(C)(C)C)cc2NC(=O)Nc2ccc(OCCN3CCOCC3)c3ccccc23)cc1
active: [17] 2.64 µM | [15] 18.7 µM | [2] 18.7 µM | [4] 16.6 µM | [6] 18.7 µM | [9] 1.18 µM | [10] 1.05 µM

CC(C=CC1=C(C)CCCC1(C)C)=CC=CC(C)=CC(=O)O
inactive: [5]
active: [17] 11.8 µM and 4.18 µM | [3] 23.5 µM | [13] 5.9 µM | [6] 20.9 µM and 4.69 µM | [8] 14.8 µM and 5.9 µM | [16] 5.9 µM and 1.66 µM | [9] 14.8 µM and 11.8 µM | [10] 16.6 µM and 18.7 µM | [11] 3.72 µM

O=C(C1CC1)N1CC[C@@H](Cn2c(-c3ccc(-c4ccc5occc5c4)cc3)nc3cnccc32)C1
inactive: [13] | [9]
active: [6] 16.6 µM | [8] 20.9 µM

O=C(Nc1nc2ccccc2n1CCN1CCOCC1)c1cccc([N+](=O)[O-])c1
inactive: [6] | [9] | [10]
active: [2] 4.18 µM | [3] 4.18 µM | [4] 7.43 µM | [5] 5.26 µM | [18] 4.69 µM | [7] 5.26 µM | [16] 20.9 µM | [11] 7.43 µM

CC(C)NCC(O)COc1ccc(COCCOC(C)C)cc1 (stereo unspecified)
inactive: [12] | [4] | [5] | [13] | [6] | [9] | [10]
